From PubChem BioAssay
CYP2C19 inh = inhibitors of human CYP2C19; actives 21% (n = 96,000); P33261; CYP2C19 Supersomes, luciferin-H EGE luminescence, 30 min; inhibition, % at 5 µM;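 active = CYP2C19 inhibition above a set limit at 5 µM in the primary screen, cut at about 50% in these data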;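 note: plate controls were negative control wells for no effect and 2.5 mM tranylcypromine positive control for full effect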
Cav3 T inh = human Cav3.2 channel inhibition, primary screen; O95180; Cav3.2-expressing cells, Fluo-4 calcium fluorescence FDSS; stronger effect = lower value; B-score at 10 µM; actives 4% (n = 100,000); AID 449739;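 active = single-dose well whose peak fluorescence ratio is a statistical outlier from its plate by either plate-standardised score or position-corrected B-score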
CYP2C9 activ = CYP2C9 (human) activation; recombinant CYP2C9, luciferin-H conversion, luminescence; stronger effect = higher value; factor 1 = untreated enzyme, 0 = blocked; P11712; activation factor at 5 µM; actives 1.4% (n = 96,000); AID 1024;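 active = activation factor of 2 or more for CYP2C9 at a 5 µM dose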;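 note: 0 = sulfaphenazole-blocked wells and 1 = vehicle-only wells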
CYP2C19 activ = cytochrome P450 2C19 (human) activation; P33261; activation factor at 5 µM; AID 1025; recombinant CYP2C19, luciferin-H EGE luminescence; stronger effect = higher value; 0 = fully inhibited enzyme, 1 = untreated enzyme; 96,000 tested, under 10 active;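 active = activation factor of at least 2 at 5 µM in the primary screen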;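 note: 0 = wells with 2.5 mM tranylcypromine and 1 = vehicle-only wells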
CYP2C9 inhib = inhibitors of human CYP2C9. inhibition, % at 5 µM. P11712. CYP2C9 Supersomes, luciferin-H conversion, luminescence. actives 20% (n = 96,000);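 active = blocking of liver enzyme CYP2C9 beyond about 50% at 5 µM, limit read from the data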
* hit, by the source's call; / = no result shown. This is a sample that favours compounds with a hit; in the whole collection about 27% have one here.

SMILES	CYP2C19 inh	Cav3 T inh	CYP2C9 activ	CYP2C19 activ	CYP2C9 inhib
CCCCCCCSc1cc(OC)c(CCNC)cc1OC	81*	0.4	1	0.2	2
CN1C(=O)NC(=O)C2(Cc3ccccc3N3CCOCC32)C1=O (stereo unspecified)	0	1.3	0.9	1	8
O=c1[nH]c(N2CCN(Cc3ccc4c(c3)OCO4)CC2)nc2c1CCC2	1	0.39	1	1	2
C=CCn1c(O)c(C(CC)=NC2CC2)c(=O)[nH]c1=O	10	0.63	0.9	0.9	6
CC(C)Oc1ccc(C2C(C#N)=C(N)Oc3c2c(=O)oc2ccccc32)cc1 (stereo unspecified)	-4	-0.01	0.1	1	90*
CCC(C)N1Cc2ccccc2C1=N (stereo unspecified)	2	-0.75	1	1	5
Oc1ccc(/C=N/NP(=S)(c2ccccc2)c2ccccc2)cc1O	90*	/	0	0.1	99*
COCCCn1c(N)c(C(=O)OC(C)COC)c2nc3ccccc3nc21 (stereo unspecified)	31	0.92	0.4	0.7	59*
Cc1ccc(-c2nc3ccc(Cl)cc3n2OC(=O)N(C)C)cc1	-1	0.88	1	1	-4
CSc1nnc(C2CCNCC2)n1C	-22	0.58	1.1	1.2	-12
CN(C)CP(=O)(Nc1ccccc1)N(C)C (stereo unspecified)	-6	0.36	1.2	1.1	-22
CCN(CCNc1ccc([N+](=O)[O-])c2cccnc12)S(=O)(=O)c1ccc(Cl)cc1	61*	-4.3	0.5	0.4	51*
O=C(Cn1ncc2c3ccccc3n(Cc3ccccc3F)c2c1=O)N1CCC2(CC1)OCCO2	43	-8.6*	0.3	0.6	69*
OC(c1ccccc1)(c1ccccc1)C1CCNCC1	3	-5*	0.4	1	60*
CCOC(=O)C(O)(c1ccc(N(CC)S(=O)(=O)c2ccccc2)cc1)C(F)(F)F (stereo unspecified)	61*	-5.1*	0.3	0.4	74*
CN1CC2=CC(O)CC3Oc4c(O)ccc(c4[C@]23C)C1 (stereo partly specified)	/	0.66	/	/	/
COc1ccc(C2C(C(=O)N3CCC4(CC3)OCCO4)CC(=O)N2c2ccc(OC)cc2)cc1 (stereo unspecified)	61*	1.7	0.5	0.4	48
O=C1NC(=O)[C@]2(Cc3ccccc3N3CCN(c4ccccc4)CC32)C(=O)N1c1ccccc1 (stereo partly specified)	63*	-4.5*	0.1	0.4	91*
CN(C)[C@@H]1C(=O)C(C(N)=O)=C(O)[C@@]2(O)C(=O)C3=C(O)c4c(O)cccc4[C@@](C)(O)[C@H]3[C@H](O)[C@@H]12	/	-3.7*	/	/	/
Clc1cnc(Oc2ccc(Oc3ncc(Cl)cc3Cl)cc2)c(Cl)c1	5	-1.2	1.9	0.9	-94
O=C(CNC(=O)OCc1ccccc1)Nc1ccc(Br)cc1C(=O)c1ccccc1	31	-5.9*	0.9	0.7	13
CCC(=NCc1ccc2c(c1)OCO2)c1c(O)n(C)c(=O)n(C)c1=O	29	-0.17	0.4	0.7	62*
Cc1ccc(C(=O)Nc2ccc(Cl)cc2C(=O)c2ccccc2)cc1	/	-1.1	/	/	/
Nc1ccccc1C(=O)OCC(=O)N1CCc2ccccc21	22	-0.16	0.7	0.8	27
Clc1ccc(N2CCN(Cc3ccccc3Cl)CC2)cc1	41	-0.44	1.2	0.6	-19
SMILES	CYP2C19 inh	Cav3 T inh	CYP2C9 activ	CYP2C19 activ	CYP2C9 inhib
CCSc1cc(C2C(C#N)=C(N)Oc3n[nH]c(C)c32)c(C)o1 (stereo unspecified)	92*	-1.9	0.3	0.1	67*
COC(=O)C1=C(c2ccc(S(C)(=O)=O)cc2)C[C@@H]2CC[C@H]1N2C(=O)NCCO	/	1.3	/	/	/
O=C1C2CCCN2C(c2cccs2)N1c1ccccn1 (stereo unspecified)	-10	0.17	1.1	1.1	-13
CC(NCc1ccccc1Cl)C(O)c1ccccc1 (stereo unspecified)	96*	-0.12	1	0	1
CCCCC1(CCCC)C(=O)NC(=Nc2cccc(C)c2)NC1=O	61*	-0.97	0.4	0.4	60*
COc1ccccc1CN1CCCCC1c1cccnc1 (stereo unspecified)	50*	-2.1	1.1	0.5	-9
Cc1ccc(N(C)C(=O)Oc2cccc3cccnc23)cc1	87*	-0.92	0.5	0.1	49
O=C(NC1CCCCC1)[C@@H]1CC=C[C@@H]2CCN(Cc3ccccc3)C(=O)[C@@H]21	/	-0.092	/	/	/
CCN1CCN(Cc2cc(C(C)(C)C)c(O)c(C(C)(C)C)c2)CC1	13	/	0.7	0.9	26
COc1ccc(Cn2c(O)c(C=NCCCn3ccnc3)c(=O)[nH]c2=O)cc1	5	0.26	0.4	1	63*
CCCCCCn1c(N)c(C(=O)NCCN2CCOCC2)c2nc3ccccc3nc21	54*	-0.94	0.7	0.5	34
Oc1ccc(/C=N/NP(=S)(c2ccccc2)c2ccccc2)c(O)c1O	83*	-2.3	0	0.2	96*
CN1CCc2nc3sc(C#N)c(N)c3c(-c3cccs3)c2C1	10	1.2	0.4	0.9	56*
CC(C)(C)c1nc(N2CCN(C(=O)c3ccco3)CC2)c2nnn(Cc3ccccc3Cl)c2n1	62*	-2.1	0.1	0.4	95*
Oc1cccc2nc3ccccc3nc12	/	0.48	/	/	/
COC(=O)C1=C(c2ccc(S(C)(=O)=O)cc2)C[C@@H]2CC[C@H]1N2C(=O)N1CCCCC1	/	2.3	/	/	/
O=C(NCC(c1cccnc1)N1CCN(c2ccccc2F)CC1)Oc1ccccc1 (stereo unspecified)	78*	-2.4	0.1	0.2	85*
CC(=O)OC1N=C(c2ccccc2)c2cc(Br)ccc2N(C)C1=O (stereo unspecified)	-4	/	0.9	1	7
COc1ccc(CCn2c(O)c(C=NCCCN(C)C)c(=O)[nH]c2=O)cc1OC	1	-0.21	0.8	1	22
CSCCC(N=Cc1c(O)n(-c2ccc(Br)cc2)c(=O)[nH]c1=O)C(=O)OC(C)(C)C (stereo unspecified)	-2	/	1.6	1	-56
O=C(O)c1nn(Cc2ccc(Cl)cc2Cl)c2ccccc12	/	-0.7	/	/	/
CCOC(=O)c1[nH]c(C)c(C(=O)N2CCC3(CC2)OCCO3)c1C	17	2	0.9	0.8	13
CCC(=NCc1cc(OC)cc(OC)c1)c1c(O)n(C)c(=O)n(C)c1=O	29	0.42	0.2	0.7	81*
COc1ccc(OCC(=O)N2CCN(C(C)C)CC2)cc1	/	1.3	/	/	/
COc1ccc(C2SCC(=O)Nc3c2c(C)nn3-c2ccccc2)cc1 (stereo unspecified)	11	-1.3	0.5	0.9	52*
COCCOC(=O)C1=C(N)Oc2c(c(=O)oc3ccccc23)C1c1ccncc1 (stereo unspecified)	96*	0.05	0	0	97*
O=C(CNC(=O)c1ccccc1)Nc1ccc(Br)cc1C(=O)c1ccccc1	47	-6.9*	0.8	0.5	22
CCCCn1c(O)c(C(CC)=NCc2cc(OC)cc(OC)c2)c(=O)[nH]c1=O	87*	-1.8	0.1	0.1	94*
